# Assay outcomes (PubChem BioAssay)
# In the library only some 11% were active in any assay of this set; here they are far more common.
# PNC assembly inh – inhibitors of perinucleolar compartment assembly; PC3M PTB-GFP, PNC prevalence imaging, 16 h; stronger effect = lower value; activity change (PNC), negative = inhibition, % at 10 µM; actives 3.1% (n = 140,000); AID 2417;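 active = readout at or below -70, meaning at least 70% loss of cells showing the perinucleolar compartment, a nuclear body marking cancer cells; inconclusive = readout between -30 and a set limit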
#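 Compounds are pinned in duplicate onto adhered PC3M cells stably expressing GFP-tagged PTB and incubated 16 h at 37 C. Cells are then fixed, nuclei stained with Hoechst, and PNC-positive cells counted.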
# HPGD inh – blocks human HPGD enzyme activity; actives 4.3% (n = 150,000); Potency, µM, usual class: inhibitors; P15428; purified HPGD, NADH fluorescence kinetic, PGE2 substrate; AID 894; active = well fitted inhibition curve with a large enough effect, not every such curve was filed as active; inconclusive = small, poorly fitted or top-dose-only effect, or another doubt; inactive = no such curve, though single readings can be large or run the other way
# Target sequence (P15428 whole entry, looked up): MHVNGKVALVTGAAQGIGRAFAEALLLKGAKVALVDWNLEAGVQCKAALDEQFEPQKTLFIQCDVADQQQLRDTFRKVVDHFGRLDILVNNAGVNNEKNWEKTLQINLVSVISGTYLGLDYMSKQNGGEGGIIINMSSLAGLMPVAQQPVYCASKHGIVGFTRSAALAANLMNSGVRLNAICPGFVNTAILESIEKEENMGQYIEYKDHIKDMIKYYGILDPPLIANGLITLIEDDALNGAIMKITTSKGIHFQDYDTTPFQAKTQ
#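 20 nM HPGD preincubated 15 min at room temperature with compound in 50 mM Tris-HCl pH 8, 0.01% Tween 20. Started with 1 mM NAD+ and 30 uM prostaglandin E2; NADH fluorescence (360/450 nm) read 5 times over 30-s intervals, last minus first.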
# ALDH1A1 inh – inhibitors of human aldehyde dehydrogenase 1A1; P00352; Purified ALDH1A1, NADH fluorescence, propionaldehyde substrate; Potency, µM (highest dose often 75.3 µM), most hits filed as inhibitors; actives 7.3% (n = 220,000); active = well fitted inhibition curve with a large enough effect, not every such curve was filed as active; inconclusive = small, poorly fitted or top-dose-only effect, or another doubt; inactive = no such curve, though single readings can be large or run the other way
# Target sequence (P00352 whole entry, looked up): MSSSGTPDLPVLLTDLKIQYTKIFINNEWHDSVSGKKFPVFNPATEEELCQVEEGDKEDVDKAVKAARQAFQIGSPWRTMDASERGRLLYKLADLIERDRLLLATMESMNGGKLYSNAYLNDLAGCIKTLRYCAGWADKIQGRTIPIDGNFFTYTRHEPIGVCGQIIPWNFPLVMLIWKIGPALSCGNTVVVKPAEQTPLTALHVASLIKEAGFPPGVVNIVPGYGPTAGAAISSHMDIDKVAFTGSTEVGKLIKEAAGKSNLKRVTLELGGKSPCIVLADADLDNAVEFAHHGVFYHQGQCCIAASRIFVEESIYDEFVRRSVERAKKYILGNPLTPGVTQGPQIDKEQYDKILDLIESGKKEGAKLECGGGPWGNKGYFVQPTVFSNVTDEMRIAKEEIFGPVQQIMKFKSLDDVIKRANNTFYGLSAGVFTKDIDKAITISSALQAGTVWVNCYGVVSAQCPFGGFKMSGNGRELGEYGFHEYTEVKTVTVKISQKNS
# IMPase inh – cell-permeable inhibitors of inositol monophosphatase (IMPase). inhibition (IP1 accumulation), % at 46.1 µM. CHO-M1 cells, IP1 accumulation, HTRF TR-FRET ratio. 120,000 tested, under 10 active; active = well fitted curve in the direction sought with a large enough effect in the signal ratio, not every such curve was filed as active; inconclusive = small, poorly fitted or top-dose-only effect, or a change in a side signal; inactive = no such curve, though single readings can be large or run the other way; the % refers to the signal ratio;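 note: cells stimulated with carbachol in lithium chloride buffer; higher means more IMPase inhibition seen as more IP1 and lower FRET ratio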
#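 CHO-M1, 2000 cells/well, cultured 16–30 h; cpd up to 46 uM; carbachol (50 uM solution, stimulation buffer w/ 50 mM LiCl, pH 7.4), 30 min 37C; IP-One TR-FRET, 10 min RT; Ex 320/Em 665, 620; Hill-fit AC50.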
# IMPase Li cell – IMPase inhibition in cells with lithium potentiation; CHO-M1 cells, IP1 TR-FRET (IP-One), carbachol + lithium; AID 1457; Potency, µM (doses to about 59.4 µM), usual class: inhibitors; actives 0.35% (n = 210,000);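 note: IP1 builds up when IMPase is blocked and the TR-FRET signal falls; nearly all actives have a fitted effect of over 50% in size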
#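 CHO cells stably expressing M1 receptor (2000/well) were cultured 16–30 h, then exposed to compounds with a small lithium addition for 30 min at 37C. IP1 was measured by TR-FRET competition; AC50 from Hill fits.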
# 12-hLO inh – blocks human 12-lipoxygenase activity; purified 12-hLO, xylenol orange hydroperoxide absorbance; Potency, µM (doses to about 57.1 µM), actives largely listed as inhibitors; actives 0.12% (n = 150,000); note: nearly all actives have a fitted effect of over 55% in size
#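 150 nM 12hLO, 25 mM Hepes pH 7.0 + 0.01% Triton X-100; cpd preinc 15 min RT; 40 uM arachidonic acid, 30 min RT; Fe-XO 30 min; A573/A405 ratio as read-out.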
# A number is an active result; i = inactive; ? = inconclusive; nt = no result given; [ ] = remark or other dose. Unless noted, calls come from the whole dose curve; as a rule, active = well fitted curve in the direction sought with a large enough effect; inconclusive = small, poorly fitted or top-dose-only effect, or another doubt; inactive = no such curve, though single readings can be large; an effect the other way counts as inactive or inconclusive.
SMILES,PNC assembly inh,HPGD inh,ALDH1A1 inh,IMPase inh,IMPase Li cell,12-hLO inh
CCOC(=O)c1ccc(N=c2ssnc2Cl)cc1,nt,nt,2µM,nt,i,nt
CCOC(=O)Cc1ccc(NC(=O)c2ccccc2Br)cc1,nt,nt,i,nt,i,nt
COc1ccc([N+](=O)[O-])cc1NC(=O)c1ccco1,nt,nt,i,nt,i,nt
Cc1nnc(SCC(=O)NCc2ccc3c(c2)OCO3)n1C,nt,nt,i,nt,i,nt
CC(NC(=O)c1nn(C)c(=O)c2ccccc12)c1ccccc1 (stereo not given),i,i,16µM,i,i,i
C=CCNC(=S)Nc1sc2c(c1C(=O)OCC)CCN(C(=O)OCC)C2,i,i,20µM,?,?,i
Cc1noc(C)c1C(=O)N1CCC2(CC1)CN(Cc1cc(C(F)(F)F)cc(C(F)(F)F)c1)C2,nt,i,i,nt,i,i
Cc1ccc(Cl)cc1N1CCN(S(=O)(=O)c2ccc3oc(=O)c4ncn(C)c4c3c2)CC1,nt,nt,nt,i,nt,nt
COc1cccc(Cn2nnc3c(=O)[nH]c(C4CCCN(C(=O)c5ccccc5Cl)C4)nc32)c1 (stereo not given),?,14µM,7.9µM,i,i,i
COCCNC(=O)CCCCCN1C(=O)CCC1=O,i,15.8µM,i,i,i,i
CCOC(=O)c1cnc2c(ccc3ccccc32)c1Nc1ccc(C(C)=O)cc1,nt,nt,nt,i,nt,nt
O=C(CCC(=O)Nc1ccccc1)N/N=C/c1ccncc1,i,22µM,i,?,i,i
O=C(Nc1ccc2oc(-c3cccnc3)nc2c1)c1ccc(-c2ccccc2OC(F)(F)F)o1,nt,nt,nt,i,nt,nt
c1ccn(-c2ccc(N3CCOCC3)cc2)c1,i,i,?,i,?,i
NC(=O)c1nsc(C(=O)N(CCc2ccccc2)C(C(=O)NC2CCCC2)c2ccco2)c1N (stereo not given),i,i,?,i,i,i
CCCC(=O)Nc1ccc(NC(=O)Cc2ccccc2)cn1,i,i,i,i,i,i
O=C(CCN1CCc2ccccc2C(c2ccccc2)C1)c1ccc2c(c1)OCCO2 (stereo not given),i,i,0.141µM,i,i,i
COc1ccc(C(=O)C2CCCN(C(=O)C3=CCCC3)C2)c(C)c1 (stereo not given),nt,nt,?,nt,i,nt
CC(C)C(Nc1ncnc2c1oc1ccccc12)C(=O)O (stereo not given),nt,nt,i,nt,i,nt
C[C@@H](C(=O)Nc1ccc2ccccc2c1)[C@@H]1C[C@@]1(C)[C@@H](NC(=O)c1ccncc1Cl)c1ccccc1,nt,i,i,nt,i,i
O=S(=O)(c1ccc(NC(=S)Nc2ccccc2)cc1)N1CCOCC1,i,i,20µM,nt,i,i
O=C1[C@H]2[C@H]3[C@H](O)[C@H](O)C/C(=N/OC[C@@H](O)COCc4ccco4)[C@H]3CC[C@@H]2C(=O)N1c1cccc(Oc2ccccc2)c1,nt,nt,i[13.5 µM],nt,nt,nt
O=C(O)C/C=C(\NC(=O)OCc1ccccc1)C(=O)OCc1ccccc1,nt,nt,0.28µM,nt,i,nt
COc1ncc2ncc(=O)n(C3CC3)c2n1,nt,nt,?,nt,i,nt
CC(NC(=O)C1CCCC1)c1ccc2c(c1)OCCO2 (stereo not given),i,i,i,i,i,i
SMILES,PNC assembly inh,HPGD inh,ALDH1A1 inh,IMPase inh,IMPase Li cell,12-hLO inh
Cc1cc(C)nc(SCc2ccc(C(=O)N/N=C3\CCCC(=O)C3)cc2)n1,nt,nt,8.91µM,nt,i,nt
O=C1NC(=S)SC1=C1CCCC1,i,35µM,?,i,i,i
COCCCNc1nc2c(c(=O)[nH]c(=O)n2C)n1CC(O)COc1ccc(Cl)cc1 (stereo not given),nt,nt,nt,i,nt,nt
O=C(O[C@@H]1OC2COC(=O)c3cc(O)c(O)c(O)c3-c3c(cc(O)c(O)c3O)C(=O)O[C@@H]([C@H]1O)[C@@H]2O)c1cc(O)c(O)c(O)c1,i,1.78µM,i,nt,i,i
CCOC(=O)Cn1c(S(=O)(=O)Cc2ccccc2Cl)nc(-c2ccccc2)c1-c1ccccc1,-84,i,i,i[1.84 µM],i,i
Cc1cc(C)nc(SCNC(=O)c2ccc(Cl)cc2)n1,i,28.2µM,i,i,i,i
CCc1c(C(=O)NC2CCCC2)csc1C,-99,14µM,i,i,i,i
CN(/N=C/c1cc([N+](=O)[O-])ccc1O)c1ccccc1,i,i,i,nt,i,i
CCN(CC)C(=O)c1ccc2nc3ccccc3nc2c1,i,0.89µM,?,nt,i,i
CC1=NN(c2ccccc2)C(=O)C1c1ccccc1 (stereo not given),-91,i,i,nt,i,i
CCN(C(=O)CN(C)Cc1cccc(Cl)c1Cl)c1c(N)n(Cc2ccccc2)c(=O)[nH]c1=O,-98.5,i,i,i,i,i
CC(=O)/C(N=Nc1cc(C)ccc1O)=C(\C)O,nt,nt,2µM,nt,i,nt
Clc1ccc(CN2CCN(/N=C/c3ccco3)CC2)cc1,nt,nt,?,nt,i,nt
O=C(Nc1ccc2nn(-c3ccc(Cl)cc3)nc2c1)c1cc2ccccc2o1,nt,nt,nt,i,nt,nt
O=C(c1ccc2c(c1)OCO2)[C@@H]1[C@@H]2C(=O)N(C3CCCCC3)C(=O)[C@@H]2C2c3ccccc3C=CN21 (stereo not given in full),i,i,3.5µM,i,i,i
CCOC(=O)c1sc(NC(=O)CSc2nc3c(c(=O)n2-c2ccc(C)cc2)SCC3)c(C(=O)OCC)c1C,i,i,9.46µM,nt,i,i
CC1(C)Cc2c(sc3ncnc(NNC(=S)NCc4ccccc4)c23)CO1,i,i,1.4µM,nt,i,i
COc1ccc(S(=O)(=O)NCCSCc2cccs2)cc1,i,i,1µM,i,i,i
Cc1cc(=O)[nH]c(SCCOc2ccc(OC(C)C)cc2)n1,i,17.8µM,?,i,i,i
O=C(CSc1nc(-c2cccs2)cc(C(F)(F)F)n1)Nc1cc(OCC(F)(F)F)cc([N+](=O)[O-])c1,-89.9,i,i,nt,i,i
Cc1ccc(S(=O)(=O)Nc2ccc3c(c2)OCCO3)cc1,nt,nt,i,nt,i,nt
COC(=O)Sc1nnc(-c2ccc(Br)cc2)o1,i,22µM,8.9µM,?,10µM,i
Cc1nn2c(-c3cccc(NC(=O)c4ccc(Cl)cc4)c3)nnc2c2ccccc12,nt,nt,nt,i,nt,nt
FC(F)(F)c1nnc2c(Sc3ccc(Cl)cc3)nc3ccccc3n12,?,?,?,i,17.8µM,i
CC(C)CN(C(=O)CN1CCC(C)CC1)c1c(N)n(CC(C)C)c(=O)[nH]c1=O,nt,nt,i,nt,i,nt
SMILES,PNC assembly inh,HPGD inh,ALDH1A1 inh,IMPase inh,IMPase Li cell,12-hLO inh
Cc1cccc(C(=O)NNC(=O)c2ccccc2)c1,i,i,i,nt,i,i
CCOc1ccccc1-c1ccc(C(=O)O)s1,nt,?,?,nt,i,i[0.00818 µM]
CC(Sc1nc(-c2ccccc2)cc(C(F)(F)F)n1)C(=O)Nc1sc2c(c1C(N)=O)CCC2 (stereo not given),i,31.6µM,?,nt,i,i
Cc1sc2nc(SCC(=O)N3CCOCC3)[nH]c(=O)c2c1C,i,16µM,i,i,i,i
O=C(CSc1nnnn1C1CCCCC1)NCc1ccc2c(c1)OCO2,i,i,14.1µM,i,i,i
CCOC(=O)c1sc2nc(N3CCOCC3)c3c(c2c1N)CCCC3,?,?,?,i,i,i
CCCc1nnc(SCc2ccc(OC)cc2)n1N,i,18µM,i,i,i,i
O=C(Nc1ccccc1Cl)N1CCn2c(nc3ccccc32)C1,-111,i,i,i,i,i
